p53null 32C kill – kills p53 null cells at the permissive temperature; H1299-neo p53 null cells, ATP luminescence, 24 h, 32C; hit rate 0.62% among 55,000; Potency, µM (titrated, usually from 46.1 µM), most hits filed as cytotoxic; further: nearly all actives have a fitted effect of over 55% in size
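We seeded p53-null H1299-neo cells, incubated them overnight at 37C, and added compounds across a range up to 46 uM. After 24 hours at 32C, ATP reagent was applied for 20 min at room temperature and luminescence recorded.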
S16 viability – toxic to S16 Pmp22-F2sN Schwann cells. AID 1508642. Potency, µM (doses to about 57.5 µM), most hits filed as cytotoxic. hit rate 0.48% among 43,000. S16 Pmp22-F2sN Schwann cells viability, CellTiter-Glo, 24 h; further: nearly all actives have a fitted effect of over 65% in size
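Rat S16 Schwann reporter line, 24 h treatment with library compounds delivered at 23 nL per well. Cell viability by CellTiter-Glo luminescence.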
p53null 39C kill – selectivity test: cytotoxicity in p53 null cells, nonpermissive temperature | H1299 p53-null (neo) cells, 39C, ATPlite viability, 24 h | Potency, µM (series often up to 46.1 µM), hits mostly cytotoxic | hit rate 0.97% among 55,000 | AID 904; further: nearly all actives have a fitted effect of over 50% in size
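Concentration-response (up to 46 uM) was run for 24 h at the nonpermissive 39C on H1299-p53A138V or H1299-neo cells. ATP content was measured with ATPlite luminescence. AC50 values were Hill-modeled after normalizing between DMSO and 100 uM tamoxifen killing.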
mTORC1 inh – mTORC1 pathway inhibition measured by phospho-rpS6. Tsc2-/- p53-/- MEF, phospho-rpS6 immunofluorescence/PI, 24 h. Potency, µM (highest dose often 38.3 µM), most hits filed as inhibitors. hit rate 0.78% among 44,000. AID 493208; further: nearly all actives have a fitted effect of over 50% in size
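Compounds act on Tsc2-/-, p53-/- fibroblasts carrying an empty vector for 24 h before fixation and dual staining for phospho-S6 and DNA (propidium iodide). Values are percentages of cells above a rapamycin-defined pS6/PI threshold.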
PMP22 txn – modulates PMP22 transcription in S16 Schwann cells. S16 Pmp22-F2sN Schwann cells (luciferase reporters placed in the Pmp22 gene), FLuc/NLuc coincidence luminescence, 24 h. Potency, µM (doses to about 57.5 µM), usual class: inhibitors. hit rate 2% among 43,000; active means clear falling dose curves in both reporters; inconclusive means both reporters move, but less clearly or upward; inactive means either reporter flat; the % is the NLuc reporter signal
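Reporter cells (S16 Pmp22-F2sN, 500–1,000 per well) exposed to compounds for 24 h, 37C, 5% CO2; lysis with FLuc read after 10 min, then Stop&Glo and NLuc read after 10 min.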
OvCa metastasis – blocks SKOV3ip1 adhesion and invasion in omental model; AID 1963576; Potency, µM (highest dose often 45.8 µM), hits mostly inhibitors; SKOV3ip1-GFP adhesion/invasion on 3D omental model, fluorescence; hit rate 0.1% among 46,000; further: nearly all actives have a fitted effect of over 65% in size
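Primary human omental fibroblast/mesothelial 3D culture pre-formed 48 h. SKOV3ip1-GFP cells added with compounds (0.36-46 umol/L), incubated 2 h RT/16 h 37 C, fixed; GFP cells quantified at 488/509 nm.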
A number is an active result; i = inactive; ? = inconclusive; nt = not tested or not shown. A selection: hits, their analogues and other compounds. The true share with any hit is near 3.1%. Unless noted, the call rests on the fitted dose curve; in most records, active means well fitted curve in the direction sought with a large enough effect; inconclusive means small, poorly fitted or top-dose-only effect, or another doubt; inactive means no such curve, though single readings can be large; an effect the other way counts as inactive or inconclusive.

SMILES	p53null 32C kill	S16 viability	p53null 39C kill	mTORC1 inh	PMP22 txn	OvCa metastasis
Cc1oc(-c2cccc(Cl)c2)nc1CN1CCC(C(=O)NCCCN2CCN(c3ccccc3F)CC2)CC1	i	?	i	i	7.9µM	i
COc1ccc(NS(=O)(=O)c2ccc(N3CCCCS3(=O)=O)cc2)cc1Cl	i	?	i	i	7.3µM	i
Cn1c(=O)c(F)c(Nc2ccc(I)cc2F)c2c(=O)n(C[C@@H](O)CO)cnc21	nt	nt	nt	nt	nt	i
O=C(Nc1c(Cl)cncc1Cl)c1ccc(OC(F)F)c(OCC2CC2)c1	nt	nt	nt	nt	nt	i
CC(=O)c1cccc(NC(=O)c2noc3c2CCCC3)c1	?	nt	?	i	nt	i
CN[C@H]1[C@@H](O)[C@@H]2O[C@@H]3O[C@H](C)CC(=O)[C@]3(O)O[C@@H]2[C@@H](NC)[C@H]1O	nt	nt	nt	nt	nt	i
CCC(C)NC(=O)c1ccc(-n2c(-c3ccccc3)cc3c2CCCC3)cc1 (stereo unspecified)	i	i	i	i	?	i
Cc1ccc(-n2ncc3c(N4CCN(c5ccc(F)cc5)CC4)ncnc32)cc1	i	i	i	i	i	i
COc1ccc(C)cc1NC(=O)C(Cc1ccccc1)NS(=O)(=O)c1ccc(Br)s1 (stereo unspecified)	i	i	?	6.56µM	?	?
N#Cc1c(-n2ncnc2-c2ccc(F)cc2)sc2c1CCCCC2	10µM	i	?	i	i	i
Cc1ccc(Cl)cc1NC(=O)c1oc2ccc(S(=O)(=O)N3CCCCC3)cc2c1C	i	i	i	i	i	i
O=C(Nc1cccc2cccnc12)c1cccc2ccccc12	i	i	i	i	?	i
CCOC(=O)c1cc2c(=O)n3ccccc3nc2n(Cc2ccco2)c1=NC(=O)c1cccc(C)c1	i	?	i	i	?	i
CCCCN(C)CCCNC(=O)C1CCN(S(=O)(=O)CC)CC1	i	i	i	i	i	?
COC1CCC(N(C(=O)C2CCC(C)CC2)c2cc(C3=CCCCC3)sc2C(=O)O)CC1 (stereo unspecified)	nt	nt	nt	nt	nt	i
CN(c1ccccc1)S(=O)(=O)c1ccc(NC(=O)c2nc(S(C)(=O)=O)ncc2Cl)cc1	22µM	4.5µM	?	1.2µM	2.1µM	i
CS(=O)(=O)c1ccc(Sc2nc3ccccc3s2)c([N+](=O)[O-])c1	12.6µM	nt	nt	nt	nt	nt
COc1ccc(C(=O)COC(=O)c2cccc(NC(=O)c3ccc(OC)c(OC)c3)c2)cc1	15.8µM	i	?	i	i	i
O=[N+]([O-])c1cn2c(n1)OC[C@@H](OCc1ccc(OC(F)(F)F)cc1)C2	nt	nt	nt	nt	nt	i
COc1cccc(NC(=O)CSc2nnc(NC(=O)NC3CCCCC3)s2)c1	12.6µM	i	i	i	?	i
CCCCNC(=O)c1nn(-c2ccc(C)cc2)c(=O)c2c1c1ccccc1n2C	i	16µM	i	i	i	i
O=C(O)c1ccccc1C(=O)Nc1ccc(-c2ccccc2)cc1	nt	nt	nt	nt	nt	i
COc1ccc(N(CC(=O)N2CCN(c3cccc(Cl)c3)CC2)S(=O)(=O)c2c(C)noc2C)cc1	i	i	10µM	i	i	i
COc1ccc(-c2cc(C(F)(F)F)nc(S(=O)(=O)CCCC(=O)Nc3cccc(O)c3)n2)cc1OC	i	8.91µM	?	?	5.97µM	i
CC(=O)c1cccc(Nc2nc(-c3cccc(C)c3)nc3ccccc23)c1	?	?	11.2µM	?	?	?
COc1ccc(-c2ccc3ncc4c(c3c2)n(-c2ccc(N3CCNCC3)c(C(F)(F)F)c2)c(=O)n4C)cn1	nt	nt	nt	nt	nt	9.35µM
